Among the data in PubChem BioAssay (EPA / NIEHS) are outcome and AC50 values, retold here.

The structures appear in SMILES notation. The source made the active and inactive calls. How the source made its calls: active means hit-call score of the fitted dose curve at least 0.9, where 1 is the maximum; inactive means score below 0.9.

Experiment [1] has as its target Transcription factor E2F1 (Homo sapiens) (UniProt Q01094). Nature of the experiment: ATG_E2F_CIS: Attagene CIS-FACTORIAL HepG2 Assay for human E2F Transcription Factor 1 (AID 2282935). Conditions: HepG2 Attagene cis-reporter, E2F reporter RNA transcripts; actives raise or lower the signal. Put shortly:
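In this cis-factorial format, endogenous factor activity drives transfected reporters in HepG2; transcripts collected at 24 h are quantified by fluorescence after RT-PCR and capillary separation.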

A short description of experiment [2]: ATG_E_Box_CIS: Attagene CIS-FACTORIAL HepG2 Assay for human Enhancer Box (E-box) (AID 2282936). Conditions: HepG2 E-box cis-reporter transcription, actives raise or lower the signal. Put shortly:
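Measured 24 h post-dosing in HepG2 cells transfected with multiple cis-regulated reporter units, signal being reporter mRNA induction detected by fluorescent RT-PCR with capillary electrophoresis; gain or loss fitted against DMSO.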

Experiment [3] can be described thus: ATG_M_61_CIS: Attagene CIS-FACTORIAL HepG2 Assay for M61 Transcription Factor (Internal Marker) (AID 2282937). Conditions: HepG2 Attagene CIS-FACTORIAL M61 internal marker reporter; actives raise or lower the signal. The gist of the method: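 HepG2 cells transiently transfected with cis-element-driven multiple reporter transcription units, dosed for 24 h. Reporter mRNA measured by RT-PCR, 6-FAM primer-extension labelling, HpaI digestion and capillary electrophoresis; bidirectional fit versus DMSO baseline.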

Experiment [4] can be described thus: ATG_EGR_CIS: Attagene CIS-FACTORIAL HepG2 Assay for human Early Growth Response 1 (EGR1) (AID 2282938). Conditions: HepG2 Attagene CIS-FACTORIAL EGR reporter mRNA; actives raise or lower the signal. Put shortly: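 HepG2 cells transiently transfected with cis-promoter-driven multiplexed reporter transcription units; reporter mRNA measured 24 h after compound dosing by RT-PCR, 6-FAM primer extension, HpaI digestion and capillary electrophoresis. Bidirectional fit versus DMSO baseline.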

Experiment [5] can be described thus: ATG_M_19_CIS: Attagene CIS-FACTORIAL HepG2 Assay for M19 Transcription Factor (Internal Marker) (AID 2282939). Conditions: HepG2 Attagene CIS-FACTORIAL M19 internal marker reporter; actives raise or lower the signal. The gist of the method: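 Following a 24 h exposure, RNA from transfected HepG2 cells was reverse-transcribed, PCR-amplified with reporter-specific primers, end-labelled with 6-FAM and HpaI-digested before capillary separation. Values represent gain or loss versus DMSO.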

Experiment [6] can be described thus: ATG_ERE_CIS: Attagene CIS-FACTORIAL HepG2 Assay for Estrogen Response Element (ERE) (AID 2282940). Conditions: HepG2 ERE cis-reporter, Attagene RNA transcript; actives raise or lower the signal. Put shortly:
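HepG2, transient cis-reporter units, 24 h exposure. RNA isolated, oligo(dT) RT, reporter-specific PCR, FAM extension, HpaI cut, CE detection. Gain/loss-of-signal vs DMSO.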

Experiment [7] can be described thus: ATG_Ets_CIS: Attagene CIS-FACTORIAL HepG2 Assay for human Erythroblast Transformation Specific (ETS) (AID 2282941). Conditions: HepG2 ETS cis-reporter transcription, actives raise or lower the signal. The gist of the method: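 RT-PCR/capillary electrophoresis fluorescence read-out of reporter mRNA; HepG2 transient multi-reporter transfection; 24 h compound exposure; gain or loss of signal fitted bidirectionally relative to DMSO.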

Experiment [8] concerns the target Hepatocyte nuclear factor 3-beta (Homo sapiens) (UniProt Q9Y261). Nature of the experiment: ATG_FoxA2_CIS: Attagene CIS-FACTORIAL HepG2 Assay for human Forkhead box A2 (FOXA2) (AID 2282942). Conditions: HepG2 cis-reporter transcription factor activity, 24 h; actives raise or lower the signal. The gist of the method: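 HepG2 cells transiently transfected with multiple cis-regulated reporter transcription units, dosed for 24 h. Reporter mRNA measured by RT-PCR, 6-FAM labelling, HpaI digestion and capillary electrophoresis; bidirectional fitting against DMSO baseline.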

Experiment [9] in a line: ATG_GATA_CIS: Attagene CIS-FACTORIAL HepG2 Assay for human GATA Binding Protein (AID 2282944). Conditions: HepG2 GATA cis-element reporter, Attagene multiplex mRNA; actives raise or lower the signal. The gist of the method:
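DMSO serves as negative control and baseline for bidirectional fitting of reporter mRNA changes. HepG2 cells bearing transiently transfected cis-promoter reporters were exposed 24 h; transcripts detected via RT-PCR and capillary electrophoresis.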

The nature of experiment [10]: ATG_FoxO_CIS: Attagene CIS-FACTORIAL HepG2 Assay for human Forkhead box O (FoxO) (AID 2282943). Conditions: HepG2 Attagene cis-reporter, FoxO element, mRNA; actives raise or lower the signal. The gist of the method:
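HepG2 cells transiently transfected with cis-promoter-driven multiple reporter transcription units; 24 h after chemical dosing, reporter mRNA quantified by RT-PCR, fluorescent primer extension, HpaI digestion and capillary electrophoresis. Bidirectional fitting versus DMSO baseline.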

A word on the AC50: it is the concentration giving half of the maximal activity seen.

Chain of Hepatocyte nuclear factor 3-beta (Homo sapiens) (Q9Y261 whole entry, looked up): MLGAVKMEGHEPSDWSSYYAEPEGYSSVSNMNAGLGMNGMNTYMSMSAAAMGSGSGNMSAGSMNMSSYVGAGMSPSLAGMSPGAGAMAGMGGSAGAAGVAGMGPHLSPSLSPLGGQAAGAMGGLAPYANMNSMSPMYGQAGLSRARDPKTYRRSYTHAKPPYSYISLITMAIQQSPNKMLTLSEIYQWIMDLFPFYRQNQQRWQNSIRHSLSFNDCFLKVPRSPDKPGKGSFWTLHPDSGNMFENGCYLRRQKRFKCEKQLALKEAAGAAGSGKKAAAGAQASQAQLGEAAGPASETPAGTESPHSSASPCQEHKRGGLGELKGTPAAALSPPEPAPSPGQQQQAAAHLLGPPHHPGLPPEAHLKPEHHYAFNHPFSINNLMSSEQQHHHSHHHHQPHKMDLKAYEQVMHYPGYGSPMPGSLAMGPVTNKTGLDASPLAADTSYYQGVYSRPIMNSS
Chain of Transcription factor E2F1 (Homo sapiens) (Q01094 whole entry, looked up): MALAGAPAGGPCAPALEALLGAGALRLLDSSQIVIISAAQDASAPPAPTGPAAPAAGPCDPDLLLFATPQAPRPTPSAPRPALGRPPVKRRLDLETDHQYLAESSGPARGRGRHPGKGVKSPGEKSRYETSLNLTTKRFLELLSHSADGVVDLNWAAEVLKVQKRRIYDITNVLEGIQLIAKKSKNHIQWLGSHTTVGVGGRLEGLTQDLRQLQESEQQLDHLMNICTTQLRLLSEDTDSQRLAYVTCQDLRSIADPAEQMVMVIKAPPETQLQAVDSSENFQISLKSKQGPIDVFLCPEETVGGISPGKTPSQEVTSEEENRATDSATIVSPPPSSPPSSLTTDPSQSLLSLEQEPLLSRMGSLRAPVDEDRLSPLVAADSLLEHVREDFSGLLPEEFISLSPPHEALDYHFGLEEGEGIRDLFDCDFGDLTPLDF

For `CC1(C)CC(N)CC(C)(CN)C1` (stereo unspecified), the compound was called inactive in experiment [1], in experiment [2], in [3], in experiment [4], in experiment [5] and in [6]. Moreover, the compound was called inactive in [7], in experiment [8] and in experiment [9].

`COC(=O)C(C)Oc1ccc(Oc2ncc(C(F)(F)F)cc2Cl)cc1` (stereo unspecified): the compound was classed as inactive in [1], in [3], in experiment [5], in [6], in experiment [7] and in [10]. The result in experiment [9] was inactive. For the same compound, the half-maximal activity concentration (AC50) was 180 µM (active) in experiment [2] and 76.1 µM (active) in [4].

`O=C(O)C1=NN(c2ccc(S(=O)(=O)O)cc2)C(=O)C1`: the compound was classed as inactive in experiment [1], in [2], in [3], in [4], in [5] and in experiment [6]. Besides, the call in experiment [7], in experiment [10] and in experiment [9] was inactive.

For `COC(=O)c1ccc(C(=O)OC)cc1`, the outcome in experiment [1], in experiment [2], in experiment [3], in [4], in [5] and in experiment [6] was inactive. Moreover, the compound was classed as inactive in experiment [7], in experiment [8] and in experiment [9].

Consider `CC(C)(C)c1cccc(O)c1`, for which the compound was called inactive in experiment [1], in experiment [2], in experiment [3], in experiment [4], in experiment [5] and in experiment [7]. For the same compound, the compound was called inactive in experiment [8].

Consider `O=c1cc[nH]cc1`, for which the result in experiment [1], in experiment [2], in experiment [3], in experiment [4], in [5] and in experiment [7] was inactive. Also, the result in experiment [8] and in experiment [10] was inactive.

Turning to `NC(=O)NC(N)=O`, the compound was classed as inactive in experiment [1], in experiment [2], in experiment [3], in experiment [4], in experiment [5] and in experiment [7]. Moreover, the outcome in experiment [8] and in experiment [9] was inactive.

As to `Cc1ccc(C(C)(C)O)cc1`, the outcome in [1], in experiment [2], in [3], in [4], in [5] and in experiment [7] was inactive. Besides, the call in experiment [8], in experiment [10] and in [9] was inactive.

As to `CC(=O)OC(C)(C)C1CC=C(C)CC1` (stereo unspecified), the compound was called inactive in experiment [1], in experiment [2], in [3], in experiment [4], in [5] and in experiment [8]. The compound was classed as inactive in [10] and in experiment [9]. In experiment [6], the AC50 is 26.1 µM (active).

`CCOC(=O)CC(C)C`: the call in experiment [1], in experiment [2], in experiment [3], in [4], in experiment [5] and in [6] was inactive. Moreover, the result in experiment [8], in experiment [10] and in [9] was inactive.

Turning to `C[C@]12CC[C@@H]3c4ccc(O)cc4CC[C@H]3[C@@H]1CC[C@@H]2O`, the result in experiment [1], in [2], in [3], in experiment [4], in experiment [5] and in experiment [7] was inactive. For the same compound, the outcome in experiment [8], in experiment [10] and in experiment [9] was inactive.

For `CC(=O)CCC=C(C)CCC=C(C)C`, the outcome in [1], in experiment [2], in [3], in experiment [4], in experiment [5] and in experiment [6] was inactive. Besides, the compound was classed as inactive in experiment [8], in experiment [10] and in [9].

Take `CCCCN(CCO)CCO`: the compound was classed as inactive in experiment [1], in experiment [2], in experiment [3], in [4], in experiment [5] and in experiment [7]. Moreover, the call in [8] and in experiment [10] was inactive.

With `CC(C)OB(OC(C)C)OC(C)C`, the call in experiment [1], in experiment [2], in [3], in experiment [4], in experiment [5] and in experiment [7] was inactive. For the same compound, the call in experiment [8], in experiment [10] and in experiment [9] was inactive.

`CNC(=C[N+](=O)[O-])NCCSCc1ccc(CN(C)C)o1`: the compound was called inactive in experiment [1], in experiment [2], in experiment [3], in experiment [4], in [5] and in [6]. Moreover, the result in [8], in experiment [10] and in [9] was inactive.

`CCCCCCCCCCCCS`: the compound was called inactive in experiment [1], in experiment [2], in experiment [3], in [4], in experiment [5] and in experiment [7]. The outcome in [8], in experiment [10] and in experiment [9] was inactive.

Turning to `Cc1cccc(C)c1`, the compound was classed as inactive in [1], in experiment [2], in experiment [3], in experiment [4], in [5] and in experiment [6]. The call in experiment [8], in experiment [10] and in experiment [9] was inactive.

As for `CC(=O)c1ccc(O)cc1`, the result in experiment [1], in experiment [2], in experiment [3], in experiment [4], in [5] and in experiment [7] was inactive. Also, the compound was called inactive in experiment [8] and in [10].
